We go through one compound from PubChem BioAssay (NCATS).

This test is described as follows: Primary qHTS for inhibitors of nuclear receptor binding SET domain protein 2 (NSD2) in an isogenic RCH-ACV NSD2 p.E1099K mutant (9B) (AID 1645876). Also: nearly all actives have a fitted effect of over 70% in size.

Each structure is given as a SMILES string. Results filed as inconclusive are left out. A call without a number means that no potency is given here. Active and inactive are the calls of the source. Calls follow the shape of the dose curve; as a rule, active = well fitted inhibition curve with a large enough effect; inconclusive = small, poorly fitted or top-dose-only effect; inactive = flat fitted curve, though single readings scatter.

`Nc1ccn(CC(CO)OCP(=O)(O)O)c(=O)n1` (stereo unspecified): the Potency result was “inactive”.
